Measured values reported in PubChem BioAssay (NCATS).
Several values for one entry are separate records, joined by “and”; a condition that tells them apart may be missing. Equal values may be shown once. Results filed as inconclusive are left out. Activity calls are given as the source filed them. The call rests on the fitted dose curve; in most records, active means well fitted curve in the direction sought with a large enough effect; inconclusive means small, poorly fitted or top-dose-only effect, or another doubt; inactive means no such curve, though single readings can be large; an effect the other way counts as inactive or inconclusive.

Legend:
[1] = qHTS of pediatric cancer cell lines to identify multiple opportunities for drug repurposing: Primary screen for TC32 cells (AID 1347089); further: nearly all actives have a fitted effect of over 60% in size; further: potency means the concentration at half of the fitted maximal effect
Procedure, shortened: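 A viability screen of TC32 cells was run over 48 h, with primary MIPE doses spanning 0.78 nM–46 µM and NPC doses 0.59 nM–46 µM. ATP luminescence (CellTiter-Glo) served as the read-out.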

[2] = qHTS of pediatric cancer cell lines to identify multiple opportunities for drug repurposing: Primary screen for DAOY cells (AID 1347090); further: series mostly up to about 46 µM; nearly all actives have a fitted effect of over 55% in size
Procedure, shortened: (§1)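 Eight- or eleven-point concentration series, 48 h treatment at 37 degrees C in growth media; readout CellTiter-Glo luminescence. Potency and efficacy were taken from the concentration-response curves.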

[3] = qHTS of pediatric cancer cell lines to identify multiple opportunities for drug repurposing: Primary screen for SJ-GBM2 cells (AID 1347091); further: potency means the concentration at half of the fitted maximal effect
Procedure, shortened: as §1

[4] = qHTS of pediatric cancer cell lines to identify multiple opportunities for drug repurposing: Primary screen for SK-N-MC cells (AID 1347093); further: potency means the concentration at half of the fitted maximal effect
Procedure, shortened: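 Metabolically active cells were quantified by ATP-dependent luminescence (CellTiter-Glo, 15 min at room temperature) following 48 h treatment. Cells had been plated at 500-1,000 per well and settled for 5 h beforehand.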

[5] = qHTS of pediatric cancer cell lines to identify multiple opportunities for drug repurposing: Primary screen for BT-37 cells (AID 1347094); further: potency means the concentration at half of the fitted maximal effect
Procedure, shortened: (§2)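 Plated cells (500-1,000 per well, growth media) were allowed to settle for 5 hours, treated with compound dilutions for 48 hours, then lysed with CellTiter-Glo for 15 min at room temperature before luminescence reading.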

[6] = qHTS of pediatric cancer cell lines to identify multiple opportunities for drug repurposing: Primary screen for U-2 OS cells (AID 1347096); further: nearly all actives have a fitted effect of over 50% in size
Procedure, shortened: (§3)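 Cells (500-1,000/well) in growth media were settled 5 h at 37 degrees C, then given compounds for 48 h. Viability was read as CellTiter-Glo luminescence. Primary runs used MIPE at 11 points (0.78 nM-46 µM) and NPC at 8 points (0.59 nM-46 µM); follow-ups used 11 points.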

[7] = qHTS of pediatric cancer cell lines to identify multiple opportunities for drug repurposing: Primary screen for Saos-2 cells (AID 1347097); further: nearly all actives have a fitted effect of over 40% in size
Procedure, shortened: as §2

[8] = qHTS of pediatric cancer cell lines to identify multiple opportunities for drug repurposing: Primary screen for SK-N-SH cells (AID 1347098); further: nearly all actives have a fitted effect of over 65% in size; further: potency means the concentration at half of the fitted maximal effect
Procedure, shortened: (§4)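 Cells (500-1,000/well) rested 5 h, then received compounds for 48 h; metabolically active cells were measured by CellTiter-Glo luminescence. Final concentrations spanned up to 46 µM (MIPE, 11-point) or 0.59 nM-46 µM (NPC, 8-point) in primary screens, 11-point in follow-ups.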

[9] = qHTS of pediatric cancer cell lines to identify multiple opportunities for drug repurposing: Primary screen for NB1643 cells (AID 1347099); further: nearly all actives have a fitted effect of over 50% in size
Procedure, shortened: as §2

[10] = qHTS of pediatric cancer cell lines to identify multiple opportunities for drug repurposing: Primary screen for LAN-5 cells (AID 1347100); further: potency means the concentration at half of the fitted maximal effect
Procedure, shortened: as §3

[11] = qHTS of pediatric cancer cell lines to identify multiple opportunities for drug repurposing: Primary screen for BT-12 cells (AID 1347101); further: nearly all actives have a fitted effect of over 25% in size; further: potency means the concentration at half of the fitted maximal effect
Procedure, shortened: as §4

[12] = qHTS of pediatric cancer cell lines to identify multiple opportunities for drug repurposing: Primary screen for Rh18 cells (AID 1347102); further: nearly all actives have a fitted effect of over 65% in size; further: potency means the concentration at half of the fitted maximal effect
Procedure, shortened: as §3

[13] = qHTS of pediatric cancer cell lines to identify multiple opportunities for drug repurposing: Primary screen for MG 63 (6-TG R) cells (AID 1347105); further: nearly all actives have a fitted effect of over 50% in size
Procedure, shortened: as §2

[14] = qHTS of pediatric cancer cell lines to identify multiple opportunities for drug repurposing: Primary screen for control Hh wild type fibroblast cells (AID 1347106);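 further: series mostly up to about 46 µM; a drop in luminescence marks cytotoxicity and a rise apparent proliferation; nearly all actives have a fitted effect of over 55% in size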
Procedure, shortened: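 Viability after 48 h compound treatment at 37C, 500-1,000 cells/well, read as ATP luminescence with CellTiter-Glo. Primary screens used 11-point (MIPE, 0.78 nM-46 µM) or 8-point (NPC, 0.59 nM-46 µM) final concentrations; follow-up screens used 11-point dilutions.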

[15] = qHTS of pediatric cancer cell lines to identify multiple opportunities for drug repurposing: Primary screen for Rh30 cells (AID 1347107); further: series mostly up to about 46 µM; nearly all actives have a fitted effect of over 75% in size
Procedure, shortened: as §3

[16] = qHTS of pediatric cancer cell lines to identify multiple opportunities for drug repurposing: Primary screen for A673 cells (AID 1347092); further: nearly all actives have a fitted effect of over 45% in size; further: potency means the concentration at half of the fitted maximal effect
Procedure, shortened: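 Titration-based qHTS on A673 cells: MIPE compounds spanned 11 points (0.78 nM to 46 µM final), NPC compounds 8 points (0.59 nM to 46 µM final). Viability after 48 h was measured by ATP luminescence.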

[17] = qHTS of pediatric cancer cell lines to identify multiple opportunities for drug repurposing: Primary screen for NB-EBc1 cells (AID 1347095); further: potency means the concentration at half of the fitted maximal effect
Procedure, shortened: as §2

[18] = qHTS of pediatric cancer cell lines to identify multiple opportunities for drug repurposing: Primary screen for OHS-50 cells (AID 1347103); further: nearly all actives have a fitted effect of over 40% in size; further: potency means the concentration at half of the fitted maximal effect
Procedure, shortened: as §4

[19] = qHTS of pediatric cancer cell lines to identify multiple opportunities for drug repurposing: Primary screen for Rh41 cells (AID 1347108);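 further: series mostly up to about 46 µM; luminescence drop marks cytotoxic hits; nearly all actives have a fitted effect of over 70% in size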
Procedure, shortened: as §2

[20] = qHTS of pediatric cancer cell lines to identify multiple opportunities for drug repurposing: Primary screen for RD cells (AID 1347104); further: nearly all actives have a fitted effect of over 55% in size; further: potency means the concentration at half of the fitted maximal effect
Procedure, shortened: as §2

Measured: Potency

CC1(CN2CCC(n3c(=O)[nH]c4ccccc43)CC2)OCc2ccccc2-n2cccc21 (centres undefined)
active: [4] 33.2 µM | [8] 24.4 µM
not listed: [16] | [17] | [18] | [19] | [20]
inactive: all other assays above

CC1(C)O[C@H]2CC(=O)OC[C@]23[C@H]2CC[C@@]4(C)[C@H](c5ccoc5)OC(=O)[C@H]5O[C@]54[C@]2(C)C(=O)C[C@@H]13
not listed: [2] | [20]
inactive: all other assays above

O=C(c1ccc(F)cc1)C1CCN(CCn2c(=O)[nH]c3ccccc3c2=O)CC1
not listed: [2] | [20]
inactive: all other assays above

Cn1cnc2c1c(=O)[nH]c(=O)n2C
inactive: [1] | [2] | [8] | [9] | [14] | [15]

C[C@H]1c2cccc(O)c2C(O)=C2C(=O)[C@]3(O)C(O)=C(C(N)=O)C(=O)[C@@H](N(C)C)[C@@H]3[C@@H](O)[C@@H]21
active: [11] 24.3 µM
not listed: [5] | [16] | [20]
inactive: all other assays above

O=c1c(-c2ccc(O)cc2)coc2cc(O)cc(O)c12
active: [17] 23.7 µM
not listed: [5] | [8] | [10] | [16] | [18] | [20]
inactive: all other assays above

CN1CCN(C2=Nc3cc(Cl)ccc3Nc3ccccc32)CC1
active: [8] 15.4 µM
not listed: [2] | [18] | [20]
inactive: all other assays above

CC(C)(Oc1ccc(C2CC2(Cl)Cl)cc1)C(=O)O (centres undefined)
not listed: [3] | [5] | [8] | [10] | [16] | [17] | [20]
inactive: all other assays above

O=C1N(c2ccccc2)c2ccccc2C1(Cc1ccncc1)Cc1ccncc1
not listed: [2] | [20]
inactive: all other assays above

NCCCCCC(=O)O
not listed: [2]
inactive: all other assays above

CN(Cc1cnc2nc(N)nc(N)c2n1)c1ccc(C(=O)N[C@@H](CCC(=O)O)C(=O)O)cc1
inactive: [6] | [7] | [8] | [12] | [13] | [14] | [15] | [19]
active: [1] 0.0066 µM | [3] 47.3 nM and 41.8 nM | [16] 4.2 nM and 59 nM | [4] 0.003 µM | [5] 9.8 nM and 48.5 nM | [17] 106 nM and 187 nM | [10] 0.0526 µM | [11] 0.0062 µM | [18] 0.0098 µM | [20] 0.0106 µM

COc1cc2nc(N3CCN(C(=O)C4COc5ccccc5O4)CC3)nc(N)c2cc1OC (centres undefined)
active: [16] 18.7 µM | [4] 29.6 µM | [8] 19.2 µM | [12] 26.4 µM | [18] 24.6 µM
not listed: [3] | [5] | [7] | [9] | [11] | [20]
inactive: all other assays above

CC1COc2c(N3CCN(C)CC3)c(F)cc3c(=O)c(C(=O)O)cn1c23 (centres undefined)
not listed: [8] | [9] | [16]
inactive: all other assays above
